Test results published in PubChem BioAssay (NCATS).
Results filed as inconclusive are left out. The source made the active and inactive calls. Calls come from the whole dose curve; as a rule, active = well fitted curve in the direction sought with a large enough effect; inconclusive = small, poorly fitted or top-dose-only effect, or another doubt; inactive = no such curve, though single readings can be large; an effect the other way counts as inactive or inconclusive.

Tests used:
[1] = Quantitative High-Throughput drug screen in 47 multiple myeloma cell lines against the NCATS MIPE library collection: KMS12PE_JCRB cell viability assay (AID 1918972); note: nearly all actives have a fitted effect of over 30% in size
Summary of the method: (§1)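 qHTS of the MIPE 4.0 collection: 500 myeloma cells/well, 48 h drug exposure at 37C in 5% CO2, then CellTiter-Glo for 5 min at room temperature before luminescence reading.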

[2] = Quantitative High-Throughput drug screen in 47 multiple myeloma cell lines against the NCATS MIPE library collection: KMS20_JCRB cell viability assay (AID 1918973); note: nearly all actives have a fitted effect of over 45% in size
Summary of the method: (§2)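 Inhibition of cell viability is measured here. Each line was plated at 500 cells per well, treated with MIPE 4.0 drugs, kept 48 hours at 37C, then assayed for ATP content by CellTiter-Glo luminescence.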

[3] = Quantitative High-Throughput drug screen in 47 multiple myeloma cell lines against the NCATS MIPE library collection: NCIH929_DSMZ cell viability assay (AID 1918978); note: nearly all actives have a fitted effect of over 35% in size
Summary of the method: (§3)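 Viability after 48 h drug exposure was measured as ATP-dependent luminescence. Cells, 500 per well, sat at 37 °C under 5% CO2; DMSO wells set 100%, media-only wells 0%.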

[4] = Quantitative High-Throughput drug screen in 47 multiple myeloma cell lines against the NCATS MIPE library collection: MM1S_ATCC cell viability assay (AID 1918980); note: nearly all actives have a fitted effect of over 45% in size
Summary of the method: as §3

[5] = Quantitative High-Throughput drug screen in 47 multiple myeloma cell lines against the NCATS MIPE library collection: MM1R_ATCC cell viability assay (AID 1918981); note: nearly all actives have a fitted effect of over 35% in size
Summary of the method: as §3

[6] = Quantitative High-Throughput drug screen in 47 multiple myeloma cell lines against the NCATS MIPE library collection: LP1_DSMZ cell viability assay (AID 1918982); note: nearly all actives have a fitted effect of over 35% in size
Summary of the method: as §3

[7] = Quantitative High-Throughput drug screen in 47 multiple myeloma cell lines against the NCATS MIPE library collection: L363_DSMZ cell viability assay (AID 1918984); conditions: L363 myeloma viability, CellTiter-Glo ATP luminescence, 48 h; viability (% of control): at 45.8 µM (top of the series); note: nearly all actives have a fitted effect of over 40% in size
Summary of the method: as §3

[8] = Quantitative High-Throughput drug screen in 47 multiple myeloma cell lines against the NCATS MIPE library collection: OCIMY7_PLB cell viability assay (AID 1918987); conditions: OCI-MY7 myeloma viability, CellTiter-Glo ATP, 48 h; viability (% of DMSO): at 45.8 µM (top of the series); note: nearly all actives have a fitted effect of over 65% in size
Summary of the method: as §3

[9] = Quantitative High-Throughput drug screen in 47 multiple myeloma cell lines against the NCATS MIPE library collection: OCIMY5_PLB cell viability assay (AID 1918988); note: nearly all actives have a fitted effect of over 65% in size
Summary of the method: as §3

[10] = Quantitative High-Throughput drug screen in 47 multiple myeloma cell lines against the NCATS MIPE library collection: OPM1_PLB cell viability assay (AID 1918989); note: nearly all actives have a fitted effect of over 40% in size
Summary of the method: as §3

[11] = Quantitative High-Throughput drug screen in 47 multiple myeloma cell lines against the NCATS MIPE library collection: U266_ATCC cell viability assay (AID 1919864); note: nearly all actives have a fitted effect of over 35% in size
Summary of the method: as §3

[12] = Quantitative High-Throughput drug screen in 47 multiple myeloma cell lines against the NCATS MIPE library collection: XG6_PLB cell viability assay (AID 1919865); note: nearly all actives have a fitted effect of over 40% in size
Summary of the method: as §3

[13] = Quantitative High-Throughput drug screen in 47 multiple myeloma cell lines against the NCATS MIPE library collection: KMS21BM_JCRB cell viability assay (AID 1918974); conditions: ATP luminescence, 48 h; viability: at 45.8 µM (top of the series)
Summary of the method: as §2

[14] = Quantitative High-Throughput drug screen in 47 multiple myeloma cell lines against the NCATS MIPE library collection: KMS26_JCRB cell viability assay (AID 1918975); note: nearly all actives have a fitted effect of over 45% in size
Summary of the method: as §1

[15] = Quantitative High-Throughput drug screen in 47 multiple myeloma cell lines against the NCATS MIPE library collection: MMM1_PLB cell viability assay (AID 1918976); note: nearly all actives have a fitted effect of over 35% in size
Summary of the method: as §3

[16] = Quantitative High-Throughput drug screen in 47 multiple myeloma cell lines against the NCATS MIPE library collection: KMS28PE_JCRB cell viability assay (AID 1918983); note: nearly all actives have a fitted effect of over 35% in size
Summary of the method: as §3

[17] = Quantitative High-Throughput drug screen in 47 multiple myeloma cell lines against the NCATS MIPE library collection: SKMM1_PLB cell viability assay (AID 1919863); conditions: SKMM1 myeloma viability, CellTiter-Glo ATP, 48 h; viability: hits give low values; note: nearly all actives have a fitted effect of over 35% in size
Summary of the method: as §3

[18] = Quantitative High-Throughput drug screen in 47 multiple myeloma cell lines against the NCATS MIPE library collection: OCIMY1_PLB cell viability assay (AID 1918979); note: nearly all actives have a fitted effect of over 35% in size
Summary of the method: as §3

[19] = Quantitative High-Throughput drug screen in 47 multiple myeloma cell lines against the NCATS MIPE library collection: MOLP8_DSMZ cell viability assay (AID 1918977); note: nearly all actives have a fitted effect of over 45% in size
Summary of the method: as §3

[20] = Quantitative High-Throughput drug screen in 47 multiple myeloma cell lines against the NCATS MIPE library collection: KMS34_JCRB cell viability assay (AID 1918985); note: nearly all actives have a fitted effect of over 40% in size
Summary of the method: as §3
Potency is the fitted concentration of half-maximal effect.

Nc1[nH]nc2nnc(-c3c(-c4ccccc4)nn4ccccc34)cc12
active: Potency [1] 2.35 µM | Potency [2] 2.09 µM | Potency [3] 3.72 µM | Potency [4] 0.264 µM | Potency [5] 23.5 µM | Potency [7] 2.64 µM | Potency [8] 0.209 µM | Potency [9] 20.9 µM | Potency [10] 5.26 µM | Potency [11] 5.26 µM | Potency [12] 3.72 µM
inactive: Potency [6]

Clc1ccc(COC(Cn2ccnc2)c2ccc(Cl)cc2Cl)c(Cl)c1 (stereo not given)
active: Potency [1] 18.7 µM | Potency [13] 37.2 µM | Potency [14] 23.5 µM | Potency [15] 16.6 µM | Potency [5] 23.5 µM | Potency [16] 18.7 µM | Potency [7] 20.9 µM | Potency [9] 26.4 µM | Potency [10] 18.7 µM | Potency [17] 20.9 µM | Potency [12] 18.7 µM

CNC(=O)[C@H](CC1=CN=C2C=CCC=C12)NC(=O)[C@@H](CC(=O)NO)CC(C)C
active: Potency [1] 0.105 µM | Potency [13] 0.105 µM | Potency [4] 3.32 µM | Potency [7] 0.059 µM
inactive: Potency [14] | Potency [18] | Potency [6] | Potency [10] | viability [17] 109%

CNC(=O)c1cc(COc2nnc(Nc3ccc(Cl)cc3)c3ccoc23)ccn1
active: Potency [1] 6.62 µM | Potency [18] 23.5 µM | Potency [9] 20.9 µM | Potency [17] 23.5 µM
inactive: Potency [2] | Potency [3] | Potency [4] | Potency [10]

OC1CCC(Nc2ncc3nc(Nc4c(F)cc(F)cc4F)n([C@@H]4CCOC4)c3n2)CC1 (stereo not given in full)
active: Potency [1] 18.7 µM | Potency [13] 4.69 µM | Potency [19] 11.8 µM | Potency [4] 11.8 µM | Potency [5] 10.5 µM | Potency [7] 5.26 µM | Potency [20] 23.5 µM | Potency [17] 18.7 µM | Potency [12] 9.35 µM
inactive: Potency [14] | Potency [16]

COc1ccc(-c2nc3ccc(C4=NNC(=O)CC4C)cc3[nH]2)cc1 (stereo not given)
inactive: Potency [1] | Potency [13] | Potency [14] | Potency [19] | Potency [18] | Potency [5] | Potency [6] | Potency [16] | Potency [7] | Potency [20] | Potency [9] | viability [17] 101% | Potency [12]
active: Potency [4] 23.5 µM

CCOc1ccccc1N=Nc1c(C)[nH]n(-c2nc(-c3ccccc3)cs2)c1=O
inactive: Potency [13] | Potency [20] | Potency [10]
active: Potency [1] 18.7 µM | Potency [14] 4.18 µM | Potency [15] 8.33 µM | Potency [3] 0.264 µM | Potency [18] 7.43 µM | Potency [4] 13.2 µM | Potency [5] 3.32 µM | Potency [9] 1.18 µM | Potency [17] 2.96 µM | Potency [11] 8.33 µM

CC[C@]1(O)C[C@H]2CN(CCC3=c4ccccc4=N[C]3[C@@](C(=O)OC)(c3cc4c(cc3OC)N(C)[C@H]3[C@@](O)(C(N)=O)[C@H](O)[C@]5(CC)C=CCN6CC[C@]43[C@@H]65)C2)C1
inactive: Potency [12]
active: Potency [1] 0.132 µM | Potency [13] 0.0935 µM | Potency [14] 0.0662 µM | Potency [15] 0.132 µM | Potency [19] 0.148 µM | Potency [18] 0.662 µM | Potency [4] 0.235 µM | Potency [5] 0.0662 µM | Potency [6] 0.0083 µM | Potency [16] 0.0023 µM | Potency [7] 0.132 µM | Potency [20] 0.0053 µM | Potency [8] 0.0662 µM | Potency [17] 0.0148 µM | Potency [11] 0.0935 µM

O=c1cc(-c2ccc(O)c(O)c2)oc2cc(O)cc(O)c12
active: Potency [13] 2.09 µM | Potency [12] 14.8 µM
inactive: Potency [1] | Potency [14]

O=C(O)C1=CO[C@@H](O[C@@H]2O[C@H](CO)[C@H](O)[C@H](O)[C@H]2O)[C@@H]2C(CO)=CC[C@H]12
active: Potency [1] 0.0743 µM | Potency [4] 16.6 µM
inactive: Potency [2] | Potency [19] | Potency [18] | Potency [6] | Potency [16] | Potency [7] | Potency [8] | Potency [10] | viability [17] 118% | Potency [12]

COc1nccc(-c2c(-c3ccc(F)cc3)ncn2C2CCNCC2)n1
inactive: Potency [1] | Potency [2] | Potency [6] | Potency [11]
active: Potency [15] 13.2 µM | Potency [16] 13.2 µM | Potency [9] 16.6 µM | Potency [17] 9.35 µM

CN1CC(=O)N2C(Cc3c([nH]c4ccccc34)[C@H]2c2ccc3c(c2)OCO3)C1=O (stereo not given in full)
inactive: Potency [1] | Potency [2] | Potency [3] | Potency [18] | Potency [16] | Potency [7] | Potency [10] | viability [17] 129%

O=C(Nc1cccc2c(=O)cc(-c3nn[nH]n3)oc12)c1ccc(OCCCCc2ccccc2)cc1
inactive: Potency [19]
active: Potency [1] 20.9 µM | Potency [2] 14.8 µM | Potency [4] 23.5 µM | Potency [5] 26.4 µM | Potency [10] 18.7 µM | Potency [12] 26.4 µM

COc1ccc2c(c1)CC[C@H]1[C@@H]2CC[C@]2(C)[C@@H](NCCCCCCN3C(=O)C=CC3=O)CC[C@H]12
inactive: Potency [1] | Potency [2] | Potency [3] | Potency [16] | Potency [20] | viability [17] 134% | Potency [12]
active: Potency [11] 20.9 µM

Cc1cc(CS(=O)(=O)c2ccccc2)cc(OCc2ccc(CN3CCC[C@H]3CO)cc2)c1
active: Potency [1] 16.6 µM | Potency [13] 1.18 µM | Potency [14] 5.26 µM | Potency [15] 13.2 µM | Potency [4] 4.69 µM | Potency [7] 8.33 µM | Potency [10] 20.9 µM
inactive: Potency [18] | Potency [20]
